From PubChem BioAssay
FMDV inh: High Throughput Screening for Foot and Mouth Disease Virus Antivirals; 1.2% of 410,000 active; AID 1159524, 2015; Potency, µM (series often up to 57.9 µM), without a hit: top-dose activity change, negative = inhibition, usual class: inhibitors; FMDV antiviral cell-based qHTS; calls by dose curve; tested in HEK293T cells; also: read-out not given here; potency is read from the fitted curve at half-maximal effect; nearly all actives have a fitted effect of over 45% in size
Sm TGR block: qHTS Assay for the Inhibitors of Schistosoma Mansoni Peroxiredoxins | AID 485364, 2010 | Schistosoma mansoni thioredoxin glutathione reductase (TGR), Q962Y6 | Potency, µM (titrated, usually from 114 µM), without a hit: at the highest dose activity change, negative = inhibition, most hits filed as inhibitors | 3% of 360,000 active | purified TGR, DTNB reduction, TNB absorbance 405 nm; also: potency is read from the fitted curve at half-maximal effect; nearly all actives have a fitted effect of over 60% in size
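TGR 20 nM + NADPH 100 uM (dispensed conc.), cpd preinc 15 min RT; start with NADPH (500 uM addition) then DTNB (15 mM addition). Kinetic TNB absorbance, 405 nm filter. Four-parameter Hill fit across titration.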
HCMV antiviral: qHTS Assay for inhibitors of the human cytomegalovirus (HCMV) | HFF cells, HCMV-luciferase reporter, 72 h; stronger effect = lower value | AID 1259415, 2018 | activity change, negative = inhibition, % at 57.5 µM | 4.5% of 410,000 active; in the data active = activity change below about -60%; inconclusive = no clear call, values can overlap the other calls; inactive = above about -39%
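Luciferase read-out from HCMV-luciferase-infected HFFs (MOI 1 PFU/cell) 72 h post infection at 37C; compounds added after 16 h cell attachment; activity normalized between buffer-only basal and Salinomycin (10uM) inhibitor controls.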
Vaccinia mCherry: qHTS for Stage-Specific Inhibitors of Vaccinia Orthopoxvirus: mCherry Reporter Primary qHTS; Vaccinia virus mCherry reporter infection, fluorescence; Potency, µM (series often up to 36.5 µM), for inactives: top-dose activity change, negative = inhibition, actives largely listed as inhibitors; 0.63% of 310,000 active; AID 720579, 2013; calls by dose curve; tested in A549 cells; also: potency is read from the fitted curve at half-maximal effect; nearly all actives have a fitted effect of over 35% in size
VACV Venus inh: qHTS for Stage-Specific Inhibitors of Vaccinia Orthopoxvirus: Venus Reporter Primary qHTS; 0.46% of 330,000 active; AID 720580, 2013; Potency, µM (series often up to 36.5 µM), for inactives: at the highest dose activity change, negative = inhibition, usual class: inhibitors; Vaccinia virus Venus reporter expression, fluorescence; calls by dose curve; tested in A549 cells; also: potency is read from the fitted curve at half-maximal effect; nearly all actives have a fitted effect of over 30% in size
HCV inh: qHTS Assay for Inhibitors of Hepatitis C Virus (HCV). Huh7.5.1 HCVcc-Cre infection, luciferase reporter, 44 h. Potency, µM (doses to about 41.8 µM), without a hit: top-dose activity change, negative = inhibition, usual class: inhibitors. 3.4% of 340,000 active. AID 651820, 2012; also: potency is read from the fitted curve at half-maximal effect
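Infectious HCVcc-Cre (~0.5 moi) was added to cells just after compound, with cells seeded 4 h earlier at 1,000 per well. Luciferase activity after 44 h culture reported infection; substrate was incubated 15 min at room temperature before reading.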
* hit, by the source's call; i = inactive; ? = inconclusive; . = no result given; [ ] = remark or other dose. Rows were chosen to be rich in hits. Some 9.3% of all compounds tested hit in one or more screens of this group. Unless noted, calls follow the shape of the dose curve; as a rule, active = well fitted curve in the direction sought with a large enough effect; inconclusive = small, poorly fitted or top-dose-only effect, or another doubt; inactive = no such curve, though single readings can be large; an effect the other way counts as inactive or inconclusive. % is scaled to controls: 0 for no effect and ±100 for the full control effect.

SMILES	FMDV inh	Sm TGR block	HCMV antiviral	Vaccinia mCherry	VACV Venus inh	HCV inh
Cc1nn(C)c(NC(=O)c2ccc([N+](=O)[O-])cc2)c1Cl	-6.8%	-12.8%	3.0	-5.8%	-11.2%	21.7%
CN(C)c1ccc(/C=N/N=C2/NC(=O)/C(=C/c3ccc([N+](=O)[O-])cc3)S2)cc1	8.91µM*	0.0%	-22.1	-20.6%	2.0%	6.3%
Nc1c(NC2CCCCC2)c2ccccc2oc1=O	0.3%	-9.4%	-12.2	.	.	-43.6%
COCCn1c(C)cc(O)c(C(c2ccccc2F)N2CCN(c3ccccc3)CC2)c1=O (configuration not stated)	-22.9%	4.47µM*	-11.0	-15.1%	-3.6%	.
CCOc1ccc(-n2c(C)c3c(C)nnc(C)c3c2C)cc1	?	.	-62.2*	?	?	.
O=C(Oc1ccccc1C(=O)Nc1ccccc1)c1ccccc1Br	-29.2%	6.2%	-66.2*	?	?	-25.3%
Cn1c(N)c(C(=O)COC(=O)Cc2ccc(Cl)c(Cl)c2)c(=O)n(C)c1=O	-10.7%	.	13.4	.	.	0.2%
CCOc1cc(CNCCc2c[nH]c3ccccc23)cc(Cl)c1OC	?	-19.0%	-22.6	-28.3%	-29.3%	10µM*
COc1cc(/C=N/Nc2nc3c(c(=O)n(C)c(=O)n3C)n2Cc2ccccc2)ccc1OC(=O)c1ccco1	14.1µM*	-11.2%	38.9	i	-11.7%	?
O=C(CN1CCN(S(=O)(=O)c2ccccc2F)CC1)NCC1(N2CCOCC2)CCCCC1	-14.5%	-27.1%	-11.3	.	.	5.7%
CCOC(=O)C(C)Sc1ncc(OC)c(Sc2ccc(Cl)cc2)n1 (configuration not stated)	?	-21.1%	-2.0	.	.	-9.1%
CCCc1nnc(-c2cc(OC)c(OC)c(OC)c2)o1	-9.2%	4.0%	-4.3	i	-7.3%	-1.4%
Cn1ncc2c(N3CCN(c4ccc(Cl)c(Cl)c4)CC3)ncnc21	11.2µM*	-1.0%	-27.3	-26.6%	-16.1%	?
COc1ccc(-c2onc(C)c2-c2cscn2)c(O)c1	-17.0%	5.3%	6.7	-6.4%	-16.2%	12.3%
COc1cccc(CNc2nc3cc(-c4ccc(F)cc4)sc3c(=O)n2C)c1OC	-19.5%	.	-71.4*	7.3%	-12.0%	.
CCOc1ccc(/C=N/Nc2ccc(Cl)nn2)c(O)c1	15.7%	-0.8%	-81.8*	?	?	-19.0%
CCOc1cccc(/C=C(/C#N)c2nc3ccccc3[nH]2)c1OCC(=O)O	-11.7%	0.3%	-101.3*	.	.	5.4%
COc1cccc(N2CCN(c3ncnc4c3[nH]c3ccccc34)CC2C)c1 (configuration not stated)	.	1.0%	-102.5*	.	.	10µM*
COc1ccc(-c2cc3nc(C)n(N)c(=O)c3s2)cc1	7.94µM*	10.2%	-38.5	.	.	7.9%
COc1cc(-c2nnc(-c3cc(OC)c(OC)c(OC)c3)o2)cc(OC)c1OC	?	5.5%	67.0	.	-15.2%	?
CC(C)Cc1ccc(C#N)c(SCC(N)=O)n1	.	-7.5%	14.9	-5.0%	-17.7%	-14.9%
COc1ccc(NC(=O)CCC(=O)N/N=C/c2cn(C)nc2C)cc1	-21.0%	6.6%	16.3	-16.9%	-9.0%	15.3%
Oc1ccc(Nc2nc(-c3ccccc3O)nc3ccccc23)cc1	0.0%	-34.3%	79.1	.	.	11.2µM*
Cn1cnnc1Sc1ccc(/C=C/C(=O)c2ccc(O)cc2)cc1[N+](=O)[O-]	?	.	-101.2*	.	.	-20.8%
O=C(/C=C/Nc1cccc([N+](=O)[O-])c1)c1cccs1	-16.6%	-33.8%	261.2	.	.	3.2%
